Laboratory results: PubChem BioAssay (Tox21)
Results filed as inconclusive are left out. Calls of active or inactive are those of the source. Unless noted, calls follow the shape of the dose curve; as a rule, active = well fitted curve in the direction sought with a large enough effect in the repeat runs; inconclusive = weak or mixed curves; inactive = no such curve, though single readings can be large; an effect the other way counts as inactive or inconclusive.

Key:
[1] = molecular target: Aryl hydrocarbon receptor (Homo sapiens) (UniProt P35869); experiment: qHTS assay to identify small molecule that activate the aryl hydrocarbon receptor (AhR) signaling pathway (AID 743085);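 also: HG2L7.5c1 human HepG2 liver cells with stably integrated DRE-driven firefly reporter; series mostly up to about 70 µM; nearly all actives have a fitted effect of over 15% in size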
In short: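 Measured in HG2L7.5c1 cells: CellTiter-Fluor signal (30 min incubation, 37C) for viability, then luciferase luminescence (30 min, room temperature). Compound contact time was 24 h at 37C, following a 5 h pre-incubation.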

[2] = qHTS assay to identify small molecule that activate the aryl hydrocarbon receptor (AhR) signaling pathway - cell viability counter screen (AID 743086);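 also: HepG2 liver cells carrying the AhR DRE luciferase reporter; series mostly up to about 70 µM; nearly all actives have a fitted effect of over 45% in size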
In short: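 HepG2-AhR-luc (HG2L7.5c1) cells, 4000/well, were preincubated 5 h at 37C, exposed to compound in qHTS format for 24 hr at 37C, then given CellTiter-Fluor for 30 min; viability was read as fluorescence in the reporter wells.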

[3] = molecular target: Peroxisome proliferator-activated receptor gamma (Homo sapiens) (UniProt P37231); experiment: qHTS assay to identify small molecule agonists of the peroxisome proliferator-activated receptor gamma (PPARg) signaling pathway (AID 743094; active = well fitted activation curve with a large enough effect in the signal ratio in the repeat runs, not every such curve was filed as active; the % refers to the signal ratio)
In short: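 Compounds dissolved in DMSO were added to PPARg UAS-bla HEK293H cells for 17 h at 37C, and reporter expression was quantified by fluorescence intensity after 1 h with LiveBLAzer B/G FRET substrate.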

[4] = molecular target: Peroxisome proliferator-activated receptor gamma (Homo sapiens) (UniProt P37231); experiment: qHTS assay to identify small molecule antagonists of the peroxisome proliferator-activated receptor gamma (PPARg) signaling pathway (AID 743191; calls by dose curve; also: series mostly up to about 63 µM; nearly all actives have a fitted effect of over 30% in size)
In short: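 GeneBLAzer PPARg UAS-bla HEK293H cells carrying a UAS-driven beta-lactamase reporter were plated at 3000 cells/well, preincubated 5 h at 37C, then given compound for 17 h at 37C; LiveBLAzer B/G FRET substrate was read after 1 h at room temperature.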

[5] = qHTS assay to identify small molecule antagonists of the peroxisome proliferator-activated receptor gamma (PPARg) signaling pathway - cell viability counter screen (AID 743194); also: nearly all actives have a fitted effect of over 55% in size
In short: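 PPARg-UAS-bla HEK293H cells were plated, rested 5 h at 37 C, then treated with compounds plus rosiglitazone (50 nM final) for 17 h at 37 C; viability was then read by CellTiter-Glo luminescence after 30 min at room temperature.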

[6] = qHTS assay for small molecule agonists of the antioxidant response element (ARE) signaling pathway - cell viability counter screen (AID 743203; calls by dose curve; also: nearly all actives have a fitted effect of over 55% in size)
In short: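 Following 16 hrs of compound treatment at 37C, HepG2 cells with an ARE-controlled beta-lactamase gene were lysed with CellTiter-Glo. Luminescence was read after 30 min at room temperature.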

[7] = qHTS assay for small molecule activators of the heat shock response signaling pathway - cell viability counter screen (AID 743209); also: nearly all actives have a fitted effect of over 50% in size
In short: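 Readout: CellTiter-Glo luminescence, 30 min at room temperature. System: HSE-bla HeLa cells, 1500/well, plated overnight. Treatment: compounds in DMSO, 5 h at 37 C.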

[8] = qHTS assay to identify small molecule agonists of the peroxisome proliferator-activated receptor delta (PPARd) signaling pathway - cell viability counter screen (AID 743211); also: nearly all actives have a fitted effect of over 55% in size
In short: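 Following 5 h plating at 37 C and 5% CO2, PPARd UAS-bla HEK293H cells took up test compounds for 17 h. Viability was quantified by luminescence 30 min after CellTiter-Glo addition at room temperature.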

[9] = molecular target: Peroxisome proliferator-activated receptor delta (Homo sapiens) (UniProt Q03181); experiment: qHTS assay to identify small molecule agonists of the peroxisome proliferator-activated receptor delta (PPARd) signaling pathway (AID 743212; calls by dose curve)
In short: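 A PPARd-bla HEK293H line with beta-lactamase under an Upstream Activator Sequence is treated with compounds at 37 C. Substrate loading for 2 h at room temperature precedes the fluorescence measurement.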

[10] = qHTS assay to identify small molecule antagonists of the peroxisome proliferator-activated receptor delta (PPARd) signaling pathway - cell viability counter screen (AID 743213); also: nearly all actives have a fitted effect of over 50% in size
In short: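 CellTiter-Glo was added to PPARd-bla HEK293H wells following 17 h compound treatment in the presence of 300 nM L165041. Luminescence was recorded after 30 min at room temperature.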

[11] = molecular target: Peroxisome proliferator-activated receptor delta (Homo sapiens) (UniProt Q03181); experiment: qHTS assay to identify small molecule antagonists of the peroxisome proliferator-activated receptor delta (PPARd) signaling pathway (AID 743215; active = well fitted inhibition curve with a large enough effect in the signal ratio in the repeat runs, not every such curve was filed as active; the % refers to the signal ratio;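 also: cells stimulated with agonist L165041 at 300 nM final during compound exposure; series mostly up to about 62 µM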)
In short: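 HEK293H UAS-bla, PPARd; agonist L165041 300 nM final with cpd in DMSO; 37 C 17 h; FRET substrate, RT 2 h; fluorescence intensity.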

[12] = qHTS assay to identify small molecule agonists of the farnesoid-X-receptor (FXR) signaling pathway - cell viability counter screen (AID 743218); also: nearly all actives have a fitted effect of over 45% in size
In short: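 Parallel cytotoxicity test: compound-treated (16 h, 37 C) HEK 293T FXR-bla reporter cells were lysed with CellTiter-Glo and luminescence recorded.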

[13] = qHTS assay to identify small molecule antagonists of the farnesoid-X-receptor (FXR) signaling pathway - cell viability counter screen (AID 743221; active = well fitted cell-killing curve with a large enough effect in the repeat runs, not every such curve was filed as active; also: nearly all actives have a fitted effect of over 50% in size)
In short: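 Compound effects on cell number were measured as CellTiter-Glo luminescence in HEK 293T cells expressing FXR-UAS-bla, after 16 h at 37 C with 50 uM CDCA (final).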

[14] = molecular target: Vitamin D3 receptor (Homo sapiens) (UniProt P11473); experiment: qHTS assay to identify small molecule antagonists of the vitamin D receptor (VDR) signaling pathway (AID 743223; active = well fitted inhibition curve with a large enough effect in the signal ratio in the repeat runs, not every such curve was filed as active; the % refers to the signal ratio)
In short: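 Beta-lactamase activity in VDR-bla cells is measured by FRET substrate fluorescence (2 h, room temperature) after cells spend 16 h at 37C with test compound and 3 nM final 1alpha,25-dihydroxyvitamin D3.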

[15] = qHTS assay for small molecule agonists of the antioxidant response element (ARE) signaling pathway (AID 743202; active = well fitted activation curve with a large enough effect in the signal ratio in the repeat runs, not every such curve was filed as active; the % refers to the signal ratio)
In short: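 Compounds delivered in DMSO to ARE-bla HepG2 cells (2,000 cells/well, pre-incubated 5 h) and left 16 h at 37 C. LiveBLAzer B/G FRET substrate then added for 2 h at RT before fluorescence reading.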

[16] = qHTS assay for small molecule activators of the heat shock response signaling pathway (AID 743210; active = well fitted activation curve with a large enough effect in the signal ratio in the repeat runs, with a control signal flat, not every such curve was filed as active; the % refers to the signal ratio;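 also: HeLa cells with beta-lactamase reporter driven by heat shock elements; series mostly up to about 63 µM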)
In short: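 Reporter gene assay: HeLa cells stably bearing an HSE-bla construct, compound treatment 5 h at 37 C, LiveBLAzer substrate 2.5 h at RT, fluorescence intensity.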

[17] = molecular target: Bile acid receptor (Homo sapiens) (UniProt Q96RI1); experiment: qHTS assay to identify small molecule antagonists of the farnesoid-X-receptor (FXR) signaling pathway (AID 743217; active = well fitted inhibition curve with a large enough effect in the signal ratio in the repeat runs, not every such curve was filed as active; the % refers to the signal ratio)
In short: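 GeneBLAzer FXR-UAS-bla HEK 293T, CDCA-stimulated (50 uM final). Compound treatment 16 h, 37 °C. Detection: beta-lactamase cleavage of B/G FRET substrate, fluorescence.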

[18] = molecular target: Bile acid receptor (Homo sapiens) (UniProt Q96RI1); experiment: qHTS assay to identify small molecule agonists of the farnesoid-X-receptor (FXR) signaling pathway (AID 743220; active = well fitted activation curve with a large enough effect in the signal ratio in the repeat runs, not every such curve was filed as active; the % refers to the signal ratio)
In short: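 Beta-lactamase reporter under UAS control in GeneBLAzer FXR HEK 293T cells (5000/well) measured with LiveBLAzer FRET substrate after 2 h at room temperature. Compound exposure lasted 16 h at 37C.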

[19] = molecular target: Vitamin D3 receptor (Homo sapiens) (UniProt P11473); experiment: qHTS assay to identify small molecule agonists of the vitamin D receptor (VDR) signaling pathway (AID 743222; calls by dose curve)
In short: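 In VDR-bla cells, compound-induced beta-lactamase expression is quantified by FRET substrate fluorescence. Treatment lasts 16 h at 37C; substrate develops 2 h at room temperature.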

[20] = qHTS assay to identify aromatase inhibitors - cell viability counter screen (AID 743084);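 also: cells stimulated with testosterone during compound exposure; nearly all actives have a fitted effect of over 55% in size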

Measured: Potency

Chain of Bile acid receptor (Homo sapiens) (Q96RI1 whole entry, looked up): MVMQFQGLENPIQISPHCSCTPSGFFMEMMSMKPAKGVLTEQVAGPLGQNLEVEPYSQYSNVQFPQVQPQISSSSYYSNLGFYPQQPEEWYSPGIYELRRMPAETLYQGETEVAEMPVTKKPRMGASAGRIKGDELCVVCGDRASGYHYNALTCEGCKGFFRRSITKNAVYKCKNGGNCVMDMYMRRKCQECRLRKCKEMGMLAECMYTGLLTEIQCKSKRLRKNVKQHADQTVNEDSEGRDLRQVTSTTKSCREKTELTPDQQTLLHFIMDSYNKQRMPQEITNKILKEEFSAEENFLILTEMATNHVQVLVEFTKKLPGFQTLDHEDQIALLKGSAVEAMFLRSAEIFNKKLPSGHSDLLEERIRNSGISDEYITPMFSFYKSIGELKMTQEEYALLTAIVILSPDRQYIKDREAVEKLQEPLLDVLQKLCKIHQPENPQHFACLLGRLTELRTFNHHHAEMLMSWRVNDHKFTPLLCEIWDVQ
Chain of Vitamin D3 receptor (Homo sapiens) (P11473 whole entry, looked up): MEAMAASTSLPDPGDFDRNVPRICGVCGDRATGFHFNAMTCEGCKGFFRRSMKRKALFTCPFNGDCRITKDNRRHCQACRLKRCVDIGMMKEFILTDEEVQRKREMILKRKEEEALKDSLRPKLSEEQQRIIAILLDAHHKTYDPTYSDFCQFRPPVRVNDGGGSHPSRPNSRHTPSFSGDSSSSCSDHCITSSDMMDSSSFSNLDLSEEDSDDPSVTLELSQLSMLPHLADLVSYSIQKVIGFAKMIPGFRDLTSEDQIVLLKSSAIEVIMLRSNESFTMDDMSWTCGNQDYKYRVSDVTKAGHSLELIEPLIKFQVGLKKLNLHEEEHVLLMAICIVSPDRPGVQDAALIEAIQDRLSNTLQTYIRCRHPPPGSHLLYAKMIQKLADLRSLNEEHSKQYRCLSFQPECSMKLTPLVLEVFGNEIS
Chain of Peroxisome proliferator-activated receptor gamma (Homo sapiens) (P37231 whole entry, looked up): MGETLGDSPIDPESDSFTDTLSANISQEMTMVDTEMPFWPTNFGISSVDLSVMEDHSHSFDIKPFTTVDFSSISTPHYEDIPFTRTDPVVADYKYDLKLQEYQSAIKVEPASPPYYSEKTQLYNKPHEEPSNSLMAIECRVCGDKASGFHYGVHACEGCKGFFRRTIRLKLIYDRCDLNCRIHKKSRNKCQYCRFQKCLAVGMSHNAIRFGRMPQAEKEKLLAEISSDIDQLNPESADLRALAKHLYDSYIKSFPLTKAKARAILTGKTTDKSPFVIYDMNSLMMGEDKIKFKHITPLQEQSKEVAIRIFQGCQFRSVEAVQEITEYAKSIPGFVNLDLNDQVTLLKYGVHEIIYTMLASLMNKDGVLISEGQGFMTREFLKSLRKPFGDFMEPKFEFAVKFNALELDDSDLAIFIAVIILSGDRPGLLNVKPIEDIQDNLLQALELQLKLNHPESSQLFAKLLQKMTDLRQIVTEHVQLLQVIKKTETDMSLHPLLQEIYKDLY
Chain of Aryl hydrocarbon receptor (Homo sapiens) (P35869 whole entry, looked up): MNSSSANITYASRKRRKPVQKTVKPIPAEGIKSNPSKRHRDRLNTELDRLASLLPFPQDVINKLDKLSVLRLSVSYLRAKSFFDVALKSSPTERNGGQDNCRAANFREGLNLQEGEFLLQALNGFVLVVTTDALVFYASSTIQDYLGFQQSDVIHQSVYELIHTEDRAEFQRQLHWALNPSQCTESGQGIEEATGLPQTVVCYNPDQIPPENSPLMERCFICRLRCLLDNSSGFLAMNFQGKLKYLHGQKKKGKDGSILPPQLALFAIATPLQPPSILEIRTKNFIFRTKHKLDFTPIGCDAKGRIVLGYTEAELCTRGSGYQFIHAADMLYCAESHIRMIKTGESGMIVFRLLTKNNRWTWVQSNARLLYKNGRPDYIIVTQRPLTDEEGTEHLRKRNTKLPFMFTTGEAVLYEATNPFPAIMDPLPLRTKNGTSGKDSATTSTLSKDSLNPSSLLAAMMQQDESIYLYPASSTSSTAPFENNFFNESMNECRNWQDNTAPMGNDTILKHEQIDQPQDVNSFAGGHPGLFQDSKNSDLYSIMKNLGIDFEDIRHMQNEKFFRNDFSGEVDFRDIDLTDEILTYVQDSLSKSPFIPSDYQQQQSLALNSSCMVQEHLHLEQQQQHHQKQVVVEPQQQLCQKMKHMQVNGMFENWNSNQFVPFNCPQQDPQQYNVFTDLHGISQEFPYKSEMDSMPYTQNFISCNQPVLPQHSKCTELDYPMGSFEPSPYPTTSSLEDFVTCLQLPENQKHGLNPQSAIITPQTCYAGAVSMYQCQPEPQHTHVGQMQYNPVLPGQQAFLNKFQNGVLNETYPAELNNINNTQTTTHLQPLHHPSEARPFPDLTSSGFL
Chain of Peroxisome proliferator-activated receptor delta (Homo sapiens) (Q03181 whole entry, looked up): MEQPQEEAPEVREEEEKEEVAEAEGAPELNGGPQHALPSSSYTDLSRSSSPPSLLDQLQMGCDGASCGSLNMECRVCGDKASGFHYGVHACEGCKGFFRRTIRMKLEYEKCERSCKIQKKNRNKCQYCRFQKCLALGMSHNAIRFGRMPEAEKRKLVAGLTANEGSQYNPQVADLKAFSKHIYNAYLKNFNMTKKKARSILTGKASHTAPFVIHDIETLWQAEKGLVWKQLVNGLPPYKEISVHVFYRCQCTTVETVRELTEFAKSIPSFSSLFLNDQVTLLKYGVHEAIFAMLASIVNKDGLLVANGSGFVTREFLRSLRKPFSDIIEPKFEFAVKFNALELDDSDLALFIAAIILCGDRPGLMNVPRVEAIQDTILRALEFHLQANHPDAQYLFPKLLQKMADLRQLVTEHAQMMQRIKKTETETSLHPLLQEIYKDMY

Cc1ccccc1C(=O)O
not listed: [15] | [16] | [17] | [18] | [19] | [20]
inactive: all other assays above

CCN1CCN(c2cc3c(cc2F)c(=O)c(C(=O)O)cn3C2CC2)CC1
not listed: [8] | [11] | [17] | [18] | [19] | [20]
inactive: all other assays above

CCCCCCCCC=O
inactive: [2] | [15] | [6] | [7] | [16] | [9] | [10] | [13]

O=c1[nH]c(=O)n([C@H]2O[C@H](CO)[C@@H](O)[C@@H]2O)cc1/C=C\Br
inactive: [15] | [6] | [7] | [8] | [9] | [10] | [11] | [12] | [13]

O=C(CCOCCOCCOCCOCCC(=O)Nc1c(I)cc(I)c(C(=O)O)c1I)Nc1c(I)cc(I)c(C(=O)O)c1I
inactive: [5] | [15] | [6] | [7] | [16] | [8] | [10] | [12] | [13] | [14]

CCCCCCCCCCCCCCC
not listed: [1] | [3] | [4] | [14] | [17] | [18] | [19] | [20]
inactive: all other assays above

O=C1CC2(CCCC2)CC(=O)N1
not listed: [1] | [2] | [3] | [20]
inactive: all other assays above

CC(C)(C)C(=O)/C=C/c1ccc(Cl)cc1
not listed: [1] | [4] | [9] | [11] | [14] | [15] | [16] | [20]
inactive: all other assays above

O=S(=O)(c1cccc2cnccc12)N1CCCNCC1
not listed: [1] | [3] | [8] | [11] | [12] | [14] | [15] | [17]
inactive: all other assays above

CCCCCCCCCCCCI
not listed: [1] | [3] | [4] | [9] | [11] | [20]
inactive: all other assays above

CCCCCCCCCCC1CO1 (configuration not stated)
not listed: [1] | [3] | [15] | [17] | [18] | [19]
inactive: all other assays above

CN(C)N=Nc1ccccc1
not listed: [1] | [3] | [4] | [17] | [18] | [19] | [20]
inactive: all other assays above

CC(C)CCCC(C)NCCC(C)C (configuration not stated)
not listed: [1] | [2] | [3] | [15] | [17] | [18] | [20]
inactive: all other assays above

O=C(O)CCNC(=O)c1ccc(N=Nc2ccc(O)c(C(=O)O)c2)cc1
not listed: [2] | [14] | [16] | [19] | [20]
inactive: all other assays above

CCn1c(=O)c2c(nc(/C=C/c3ccc(OC)c(OC)c3)n2C)n(CC)c1=O
not listed: [1] | [2] | [3] | [4] | [11] | [20]
inactive: all other assays above

C=CC(=O)OCCCCCC
not listed: [1] | [3] | [4] | [11] | [14] | [17] | [18] | [19]
inactive: all other assays above
